{"source": "the supplement of paper PMC3334620", "note": "Whole data set: some 33,000 sequences, median “E-score (-0.5 to 0.5)” near -0.054, cut for the highest 2% near 0.39. This excerpt belongs to a sample that is enriched for the highest values."}
{"target": "Ylr278c (UniProt Q05854)", "sequence (Q05854 whole entry, the tested form may be a part)": "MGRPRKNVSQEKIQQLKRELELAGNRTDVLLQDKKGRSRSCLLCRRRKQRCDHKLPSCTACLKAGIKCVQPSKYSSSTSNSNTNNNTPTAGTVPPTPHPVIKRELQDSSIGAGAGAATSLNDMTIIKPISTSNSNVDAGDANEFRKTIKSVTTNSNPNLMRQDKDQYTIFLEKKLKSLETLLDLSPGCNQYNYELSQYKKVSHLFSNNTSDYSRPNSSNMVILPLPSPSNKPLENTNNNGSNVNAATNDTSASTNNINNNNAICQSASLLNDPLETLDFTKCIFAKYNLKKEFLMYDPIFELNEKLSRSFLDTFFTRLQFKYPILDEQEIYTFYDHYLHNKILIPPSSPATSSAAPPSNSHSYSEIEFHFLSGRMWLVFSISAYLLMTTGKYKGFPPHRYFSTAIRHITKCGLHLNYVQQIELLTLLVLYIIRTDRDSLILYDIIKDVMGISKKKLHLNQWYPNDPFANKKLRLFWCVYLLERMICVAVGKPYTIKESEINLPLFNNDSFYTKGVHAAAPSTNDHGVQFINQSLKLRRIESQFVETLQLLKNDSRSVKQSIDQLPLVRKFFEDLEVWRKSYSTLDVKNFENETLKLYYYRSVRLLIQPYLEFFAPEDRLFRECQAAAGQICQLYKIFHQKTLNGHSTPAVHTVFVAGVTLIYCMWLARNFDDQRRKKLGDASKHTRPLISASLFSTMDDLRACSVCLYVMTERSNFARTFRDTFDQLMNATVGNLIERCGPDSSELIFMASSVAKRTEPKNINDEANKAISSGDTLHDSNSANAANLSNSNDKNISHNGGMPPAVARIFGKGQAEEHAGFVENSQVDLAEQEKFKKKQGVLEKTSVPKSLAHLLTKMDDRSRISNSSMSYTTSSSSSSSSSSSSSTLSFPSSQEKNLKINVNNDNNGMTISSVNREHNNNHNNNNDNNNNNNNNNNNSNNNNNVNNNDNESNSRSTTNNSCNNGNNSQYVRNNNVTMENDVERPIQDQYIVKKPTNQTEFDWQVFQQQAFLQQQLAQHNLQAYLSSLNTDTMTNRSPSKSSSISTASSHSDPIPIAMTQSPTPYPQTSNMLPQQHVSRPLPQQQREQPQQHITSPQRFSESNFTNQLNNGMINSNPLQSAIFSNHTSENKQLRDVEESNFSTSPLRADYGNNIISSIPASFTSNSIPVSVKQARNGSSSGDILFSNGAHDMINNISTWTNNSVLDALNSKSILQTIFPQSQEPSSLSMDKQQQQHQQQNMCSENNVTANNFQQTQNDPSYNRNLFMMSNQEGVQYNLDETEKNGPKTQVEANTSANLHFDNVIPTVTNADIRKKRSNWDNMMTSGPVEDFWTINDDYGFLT", "experiment": "PBM E-score (8-mer binding enrichment) (E-score (-0.5 to 0.5)); higher = stronger / more preferred TF binding", "conditions": "protein concentration: 200 nM; construct: GST-DNA-binding domain", "outline": "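Detection of bound protein used fluorescent anti-GST, with scans normalised by masliner. The proteins were GST-tagged yeast transcription factors applied at about 100-200 nM to universal all-10-mer Agilent arrays made double-stranded by primer extension. Each ungapped eight-base word, pooled with its reverse complement, was scored with an E-score from the Universal PBM Analysis Suite.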"}
{"sequence": "GCTCGGGA", "PBM E-score": 0.174}
{"sequence": "GTATCGGA", "PBM E-score": 0.431}
{"sequence": "TCCGGAAA", "PBM E-score": 0.456}
{"sequence": "ACCTCCGC", "PBM E-score": 0.425}
{"sequence": "GACCTAAC", "PBM E-score": 0.0677}
{"sequence": "GCGCCGGA", "PBM E-score": 0.432}
{"sequence": "GTCCGCAA", "PBM E-score": 0.334}
{"sequence": "GGAACCAC", "PBM E-score": 0.0576}
{"sequence": "CGACTCCG", "PBM E-score": 0.406}
{"sequence": "AACCCCGA", "PBM E-score": 0.431}
{"sequence": "ATGGCTAC", "PBM E-score": -0.185}
{"sequence": "ACTCCTAG", "PBM E-score": -0.114}
{"sequence": "GGGAAATA", "PBM E-score": 0.0851}
{"sequence": "GTATTGTA", "PBM E-score": 0.0802}
{"sequence": "CAGGGGAC", "PBM E-score": -0.151}
{"sequence": "CCATCAGC", "PBM E-score": -0.0147}
{"sequence": "GCTTTTGA", "PBM E-score": -0.0305}
{"sequence": "GCGGCGCC", "PBM E-score": 0.289}
{"sequence": "GCGATCCC", "PBM E-score": 0.0902}
{"sequence": "ACTCGGAA", "PBM E-score": 0.398}
{"sequence": "GCGGAGCC", "PBM E-score": 0.394}
{"sequence": "CCGGACAC", "PBM E-score": 0.371}
{"sequence": "CACGGAAA", "PBM E-score": 0.328}
{"sequence": "CTTCGGGC", "PBM E-score": 0.0457}
{"sequence": "GGATCGTA", "PBM E-score": -0.00905}
{"sequence": "CGACGGAA", "PBM E-score": 0.339}
{"sequence": "GCTCGGAC", "PBM E-score": 0.382}
{"sequence": "CTCCGAAG", "PBM E-score": 0.479}
{"sequence": "ATCGCCAT", "PBM E-score": -0.0309}
{"sequence": "AGCAGCCA", "PBM E-score": -0.259}
{"sequence": "CATATGGC", "PBM E-score": -0.0951}
{"sequence": "CGAGTACA", "PBM E-score": 0.0348}
{"sequence": "CGAGCAAC", "PBM E-score": -0.00501}
{"sequence": "GATTGCAC", "PBM E-score": 0.0435}
{"sequence": "GAGTTCCC", "PBM E-score": 0.0904}
{"sequence": "AACAGTTC", "PBM E-score": -0.0219}
{"sequence": "CAACTTCC", "PBM E-score": 0.22}
{"sequence": "CGCGGAAC", "PBM E-score": 0.368}
{"sequence": "ATCCGCAG", "PBM E-score": 0.259}
{"sequence": "ATAAGTTG", "PBM E-score": -0.0479}
{"sequence": "GCACCGTA", "PBM E-score": 0.0145}
{"sequence": "ATACCTTG", "PBM E-score": -0.236}
{"sequence": "ACTCCTGA", "PBM E-score": 0.0258}
{"sequence": "ATGCCGGA", "PBM E-score": 0.456}
{"sequence": "AGCTGGTG", "PBM E-score": -0.109}
{"sequence": "GTTTCGCA", "PBM E-score": -0.0936}
{"sequence": "AGCGCAGG", "PBM E-score": 0.169}
{"sequence": "GACTCCTA", "PBM E-score": -0.191}
{"sequence": "AGGTCCGG", "PBM E-score": 0.418}
{"sequence": "CTCTTCTC", "PBM E-score": -0.106}
{"sequence": "TATCGGAA", "PBM E-score": 0.413}
{"sequence": "CAGTCCGC", "PBM E-score": 0.202}
{"sequence": "CTTAGGTA", "PBM E-score": -0.0818}
{"sequence": "GCGTTCGA", "PBM E-score": -0.11}
{"sequence": "GTGAGATA", "PBM E-score": 0.052}
{"sequence": "CGCGGAGC", "PBM E-score": 0.41}
{"sequence": "CCAGTCCA", "PBM E-score": -0.17}
{"sequence": "AATCCGCT", "PBM E-score": 0.269}
{"sequence": "ACGGAGCT", "PBM E-score": 0.395}
{"sequence": "AGTCCGCA", "PBM E-score": 0.372}
{"sequence": "GTGGTATA", "PBM E-score": -0.188}
{"sequence": "TTCCGGAA", "PBM E-score": 0.467}
{"sequence": "ACCGGAAG", "PBM E-score": 0.388}
{"sequence": "AGGGTTAG", "PBM E-score": -0.249}
{"sequence": "ATCTCCAA", "PBM E-score": -0.0722}
{"sequence": "ACTCCGCA", "PBM E-score": 0.452}
{"sequence": "CCCGAGAA", "PBM E-score": 0.293}
{"sequence": "GCTCCGCA", "PBM E-score": 0.377}
{"sequence": "AAGCTGCC", "PBM E-score": -0.234}
{"sequence": "CCGATTCC", "PBM E-score": 0.393}
{"sequence": "ACTAGAAG", "PBM E-score": -0.121}
{"sequence": "AGCCTACA", "PBM E-score": -0.0936}
{"sequence": "CTGCGGCC", "PBM E-score": 0.2}
{"sequence": "CGTCTCTC", "PBM E-score": -0.00934}
{"sequence": "CGTCGGAA", "PBM E-score": 0.43}
{"sequence": "CCACTGAA", "PBM E-score": 0.0461}
{"sequence": "ACCTCAAT", "PBM E-score": -0.178}
{"sequence": "ACACGGAG", "PBM E-score": 0.419}
{"sequence": "AAGAAAGA", "PBM E-score": -0.0469}
{"sequence": "AAGGAGTA", "PBM E-score": -0.0326}
{"sequence": "ATTCCGCG", "PBM E-score": 0.439}
{"sequence": "AGTCCGCC", "PBM E-score": 0.424}
{"sequence": "GGAGCTCC", "PBM E-score": 0.348}
{"sequence": "TACGGCAA", "PBM E-score": 0.129}
{"sequence": "AATTAGCC", "PBM E-score": 0.0197}
{"sequence": "CACCGGTG", "PBM E-score": 0.306}
{"sequence": "CTTCCGAA", "PBM E-score": 0.371}
{"sequence": "GACCGGCA", "PBM E-score": 0.258}
{"sequence": "GCTCCCGA", "PBM E-score": 0.0641}
{"sequence": "AATTCTCA", "PBM E-score": -0.13}
{"sequence": "ATCTAGTC", "PBM E-score": 0.0095}
{"sequence": "CGCAATTC", "PBM E-score": 0.201}
{"sequence": "CAACTCCA", "PBM E-score": 0.0206}
{"sequence": "CCGATTTC", "PBM E-score": 0.303}
{"sequence": "CGTCCGTC", "PBM E-score": 0.208}
{"sequence": "CAGTGGCG", "PBM E-score": 0.0163}
{"sequence": "ATATTCCG", "PBM E-score": 0.43}
{"sequence": "CGGGGGTA", "PBM E-score": 0.334}
{"sequence": "TGTGTCAA", "PBM E-score": -0.227}
{"sequence": "CAGAGACG", "PBM E-score": -0.0283}
{"sequence": "ATGGAGTG", "PBM E-score": -0.0888}
{"sequence": "ATACCGGC", "PBM E-score": 0.354}
{"sequence": "ACATTCAA", "PBM E-score": 0.0683}
{"sequence": "CGGAAGTC", "PBM E-score": 0.396}
{"sequence": "AATTCTGT", "PBM E-score": -0.0602}
{"sequence": "CGTCTATC", "PBM E-score": 0.0841}
{"sequence": "ACTCCCCG", "PBM E-score": 0.338}
{"sequence": "CCCGACAA", "PBM E-score": 0.281}
{"sequence": "TCACGGAA", "PBM E-score": 0.324}
{"sequence": "ATGCCGGC", "PBM E-score": 0.372}
{"sequence": "AAGGTGCC", "PBM E-score": -0.0322}
{"sequence": "TAGGACAA", "PBM E-score": -0.233}
{"sequence": "ACTACTTA", "PBM E-score": -0.0798}
{"sequence": "TAAGAAAA", "PBM E-score": -0.0396}
{"sequence": "TAAGAGTA", "PBM E-score": -0.0846}
{"sequence": "CACCCCGG", "PBM E-score": 0.314}
{"sequence": "CACGGAGG", "PBM E-score": 0.394}
{"sequence": "GATCCAGC", "PBM E-score": 0.0556}
{"sequence": "CCTCCGTA", "PBM E-score": 0.37}
{"sequence": "CTATCGGC", "PBM E-score": 0.239}
{"sequence": "CACCCCGA", "PBM E-score": 0.29}
{"sequence": "ACGCGGAT", "PBM E-score": 0.23}
{"sequence": "GTGTGGTA", "PBM E-score": -0.165}
{"sequence": "AGAGCGGA", "PBM E-score": 0.254}
{"sequence": "CTCGATGA", "PBM E-score": -0.12}
{"sequence": "TTCCGCAA", "PBM E-score": 0.298}
{"sequence": "AACTCCCC", "PBM E-score": 0.266}
{"sequence": "GGTCCGTA", "PBM E-score": 0.304}
{"sequence": "ACTCCGCT", "PBM E-score": 0.417}
{"sequence": "CCCAGGAG", "PBM E-score": -0.188}
{"sequence": "AGGTAGCA", "PBM E-score": -0.197}
{"sequence": "TACGCGGA", "PBM E-score": 0.309}
{"sequence": "CTCCGTGC", "PBM E-score": 0.416}
{"sequence": "CGGAGAGA", "PBM E-score": 0.402}
{"sequence": "ACGGAAAA", "PBM E-score": 0.346}
{"sequence": "CCTTGAAC", "PBM E-score": -0.189}
{"sequence": "CCGGGGAC", "PBM E-score": 0.242}
{"sequence": "CCGCTGCA", "PBM E-score": 0.0719}
{"sequence": "GACCGAAC", "PBM E-score": 0.122}
{"sequence": "CACTCCAA", "PBM E-score": 0.031}
{"sequence": "ATTCCGGG", "PBM E-score": 0.443}
{"sequence": "AGCCGGCT", "PBM E-score": 0.247}
{"sequence": "ATTAGCTC", "PBM E-score": -0.0566}
{"sequence": "GGAAGTTA", "PBM E-score": 0.204}
{"sequence": "AATAAGAC", "PBM E-score": -0.228}
{"sequence": "GTGGCGGA", "PBM E-score": 0.35}
{"sequence": "GCGGATCC", "PBM E-score": 0.271}
{"sequence": "CCGGAACC", "PBM E-score": 0.402}
{"sequence": "AAGCCGGA", "PBM E-score": 0.417}
{"sequence": "ATCCGCCC", "PBM E-score": 0.291}
{"sequence": "GTCTCCAA", "PBM E-score": -0.111}
{"sequence": "CAACCGGG", "PBM E-score": 0.215}
{"sequence": "CACAGATC", "PBM E-score": -0.0312}
{"sequence": "ATCGGAAT", "PBM E-score": 0.443}
{"sequence": "ACGCTCCG", "PBM E-score": 0.399}
{"sequence": "CGGATCCC", "PBM E-score": 0.402}
{"sequence": "GTCGGAAC", "PBM E-score": 0.413}
{"sequence": "CAATCATG", "PBM E-score": -0.214}
{"sequence": "CCGCCCGG", "PBM E-score": 0.402}
{"sequence": "AGTCAACC", "PBM E-score": -0.0996}
{"sequence": "AGGAGACA", "PBM E-score": -0.0751}
{"sequence": "CGTGAATA", "PBM E-score": -0.00311}
{"sequence": "TACTCGGA", "PBM E-score": 0.342}
{"sequence": "CTGCGGAC", "PBM E-score": 0.221}
{"sequence": "AACGGAAG", "PBM E-score": 0.0937}
{"sequence": "GACCCCGC", "PBM E-score": 0.247}
{"sequence": "CTAGGCTA", "PBM E-score": -0.193}
{"sequence": "AAGAGAGT", "PBM E-score": -0.0766}
{"sequence": "CCGCGGGA", "PBM E-score": 0.393}
{"sequence": "ATCCAGAT", "PBM E-score": -0.146}
{"sequence": "TACTCCGA", "PBM E-score": 0.479}
{"sequence": "AGATCCGA", "PBM E-score": 0.344}
{"sequence": "CCGCCCGC", "PBM E-score": 0.349}
{"sequence": "AAACCGGA", "PBM E-score": 0.438}
{"sequence": "AACCGTGA", "PBM E-score": -0.0334}
{"sequence": "CACCATCA", "PBM E-score": -0.0978}
{"sequence": "GAATCCGC", "PBM E-score": 0.259}
